CYP2C9 act: human CYP2C9 activators, primary screen, biochemical, luminescence; activation factor at 5 µM; recombinant CYP2C9, luciferin-H conversion; stronger effect = higher value; factor 1 = untreated enzyme, 0 = blocked; 96,000 compounds, 1.4% hits; Cytochrome P450 2C9 (Homo sapiens), P11712;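 active = activation factor of 2 or more for CYP2C9 at a 5 µM dose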;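 also: 0 = sulfaphenazole-blocked wells and 1 = vehicle-only wells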
CYP2C19 inh: blockers of cytochrome P450 2C19 activity – biochemical, luminescence, ADME assay, primary screen; inhibition, % at 5 µM; 96,000 compounds, 21% hits; CYP2C19 Supersomes, luciferin-H EGE luminescence, 30 min;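 active = CYP2C19 inhibition above a set limit at 5 µM in the primary screen, cut at about 50% in these data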;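 also: plate controls were negative control wells for no effect and 2.5 mM tranylcypromine positive control for full effect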
Target sequence (P33261 whole entry, looked up): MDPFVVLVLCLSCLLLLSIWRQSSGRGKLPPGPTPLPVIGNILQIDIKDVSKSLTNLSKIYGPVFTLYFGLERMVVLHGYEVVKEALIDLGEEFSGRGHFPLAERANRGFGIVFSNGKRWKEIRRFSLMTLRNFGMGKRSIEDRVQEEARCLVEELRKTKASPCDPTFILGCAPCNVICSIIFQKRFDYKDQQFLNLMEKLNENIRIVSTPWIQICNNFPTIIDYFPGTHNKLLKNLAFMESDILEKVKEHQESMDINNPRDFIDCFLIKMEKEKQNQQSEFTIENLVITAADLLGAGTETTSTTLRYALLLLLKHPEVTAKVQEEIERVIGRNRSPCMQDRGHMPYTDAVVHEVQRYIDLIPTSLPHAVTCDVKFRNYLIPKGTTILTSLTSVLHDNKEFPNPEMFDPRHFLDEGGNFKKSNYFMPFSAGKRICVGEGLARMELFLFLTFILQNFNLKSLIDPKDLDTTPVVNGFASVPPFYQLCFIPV
CYP2C9 inhib: blockers of cytochrome P450 2C9 activity – biochemical, luminescence, ADME assay, primary screen; P11712; CYP2C9 Supersomes, luciferin-H conversion; inhibition, % at 5 µM; 96,000 compounds, 20% hits; AID 777, 2007;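 active = blocking of liver enzyme CYP2C9 beyond about 50% at 5 µM, limit read from the data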
CYP2C19 activ: human CYP2C19 activators, primary screen, biochemical, luminescence | recombinant CYP2C19, luciferin-H EGE luminescence; stronger effect = higher value; 0 = fully inhibited enzyme, 1 = untreated enzyme | activation factor at 5 µM | 96,000 tested, under 10 active | AID 1025, 2008;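 active = activation factor of at least 2 at 5 µM in the primary screen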;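 also: 0 = wells with 2.5 mM tranylcypromine and 1 = vehicle-only wells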
* = called active by the depositor. A selection: hits, their analogues and other compounds. The true share with any hit is near 31%.

SMILES	CYP2C9 act	CYP2C19 inh	CYP2C9 inhib	CYP2C19 activ
CCOC(=O)c1cnc2c(Cl)cccc2c1NCCN(C)C	1.1	-15.0	-7.5	1.1
Cc1[nH]n(-c2ccccc2)c(=O)c1C(C[N+](=O)[O-])c1ccccc1Cl (stereo unspecified)	0.1	87.7*	92.4*	0.1
COc1ccc(CCN2C(=O)CC(Nc3ccc(N4CCOCC4)cc3)C2=O)cc1OC (stereo unspecified)	0.9	13.8	14.4	0.9
COc1ccccc1NC(=O)C1=C(C)NC(SCC(=O)c2ccccc2)=C(C#N)C1c1ccco1 (stereo unspecified)	0.2	54.8*	78.4*	0.5
CS(=O)(=O)N(CC(=O)N1CCC(C(N)=O)CC1)c1ccc(Cl)c(C(F)(F)F)c1	1	-5.3	-4.5	1.1
O=C(CSc1nnc([C@@H]2CCCN2)o1)c1ccc(Cl)cc1	0.7	97.7*	30.5	0
COc1ccccc1CC(=O)N1CCN(c2ccccn2)CC1	1.3	57.8*	-27.4	0.4
COc1cc2c(cc1OC)CN(Cc1cccs1)CC2	0.8	65.7*	18.1	0.3
C(#CCN1CCOCC1)COCCCOC(c1ccccc1)c1ccccc1	0.3	59.0*	69.5*	0.4
COc1cc(CNC2CCCCCC2)cc(OC)c1O	1	-2.8	-3.9	1
Cc1ccc(N2C(=O)CC(Cn3nc(C)cc3C)C2=O)cc1 (stereo unspecified)	1	2.0	1.3	1
COc1cccc(/C=N/Nc2snc(SC)c2C#N)c1	0.3	29.6	65.7*	0.7
O=C(CSc1nnc(-c2ccco2)o1)N1c2ccccc2CCc2ccccc21	0	88.7*	96.9*	0.1
O=C(Nc1ccc(C(=O)N2CCCC2)cc1)c1ccccc1F	0.9	9.0	13.7	0.9
Cc1ccnc(N2CCC(C(=O)Nc3ccc(Oc4ccccc4)cc3)CC2)n1	0.7	0.0	27.4	1
CCCOC(=O)CSc1nnc(-c2cc(OC)c(OC)c(OC)c2)o1	0.6	8.2	44.9	0.9
CC(C)(C)OCC(NC(=O)C(CC(N)=O)NC(=O)OC(C)(C)C)C(=O)OC(C)(C)C (stereo unspecified)	1.1	2.7	-6.9	1
Cc1ccc(S(=O)(=O)NNC(=S)Nc2ccccc2)cc1	0.6	28.2	35.3	0.7
COc1ccc(-n2ncc3c(NCc4ccco4)ncnc32)cc1	0.8	22.4	21.3	0.8
O=S1(=O)CC(O)C(N2CCC(c3ccccc3)CC2)C1 (stereo unspecified)	1.2	-2.1	-16.7	1
O=C(O)CCC(=O)N1CCc2cc(S(=O)(=O)N3CCC(Cc4ccccc4)CC3)ccc21	0.8	32.7	18.4	0.7
CC(C)NS(=O)(=O)c1ccc(CCC(=O)Nc2ccc3c(c2)OCO3)cc1	0.5	47.8	51.6*	0.5
CCN=C1SC(CC(=O)NC2CCCCC2)C(=O)N1CC (stereo unspecified)	1	16.0	-3.0	0.8
CC(C)OC(=O)c1ccc(N2C(=O)C3CC=CCC3C2=O)cc1 (stereo unspecified)	1.1	7.1	-10.1	0.9
CCN(CC)S(=O)(=O)c1cccc(-c2nnc(SCCOc3ccc(Cl)cc3)o2)c1	2*	61.1*	-97.4	0.4
SMILES	CYP2C9 act	CYP2C19 inh	CYP2C9 inhib	CYP2C19 activ
CCC(=O)Nc1ccccc1C(=O)OCC(=O)c1cccc2ccccc12	0.3	10.8	73.0*	0.9
Cc1nn(Cc2ccc(C(=O)NC(C)(C)C)o2)c(C)c1Br	0.7	50.1*	30.2	0.5
CCS(=O)(=O)N1Cc2ccccc2CC1C(=O)N1CCN(c2ccccc2)CC1 (stereo unspecified)	1.2	32.3	-18.3	0.7
Cc1ccc(NC(=O)C/C(N)=N/O)cc1C	0.9	10.0	11.5	0.9
C=CCSc1nc2ccccc2n1Cc1nnc(-c2cccs2)o1	0.5	66.6*	52.7*	0.3
Cc1c(Br)c([N+](=O)[O-])nn1CC(=O)N1CCCc2ccccc21	0.6	12.9	37.6	0.9
Cc1ccc(CSc2nnc(CS(=O)Cc3ccc(Cl)cc3Cl)n2C)cc1 (stereo unspecified)	0.5	-10.5	54.4*	1.1
CN(C)CCCOC(=O)Cc1ccc(Cl)cc1	0.7	69.3*	25.7	0.3
CS(=O)(=O)c1ccc2nc(NC(NC(=O)c3ccco3)(C(F)(F)F)C(F)(F)F)sc2c1	0	50.0*	99.0*	0.5
CCOC(=O)C1=C(CSc2nc(C)ccc2C#N)OC(N)=C(C#N)C1c1cccc(OC)c1OC (stereo unspecified)	0	96.8*	96.8*	0
CCCC(=O)Nc1ccccc1-c1nnn(CC(=O)Nc2ccc(OC)cc2)n1	0.7	20.0	32.6	0.8
CC(C(=O)NCC1(c2ccccc2)CCCC1)N1CCCC1 (stereo unspecified)	1	29.1	4.9	0.7
